# Compound activity as filed in PubChem.
# Sampled rows, rich in hits. Any-hit rate of the full collection: about 2%.
# LEDGF integ inh: blockers of LEDGF/p75-dependent integrase strand transfer – biochemical, TR-FRET, high throughput, primary screen | HIV-1 integrase (with human LEDGF/p75) | TR-FRET IN-LEDGF/p75 DNA integration, Eu/Cy5 | inhibition, % at 3.7 µM | 370,000 compounds, 0.64% hits | AID 743269, 2014;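 active means inhibition above the screen-wide mean plus 3 SD, cut at about 13% in these data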;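 further: signal is the Cy5 over europium emission ratio at 671 and 618 nm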
# TCR-CD3 inh: inhibitors of human TCR-CD3 interaction, primary screen, biochemical, fluorescence, TAMRA-labeled TCR probe. T-cell receptor (TCR). inhibition, % at 9.4 µM. 360,000 compounds, 0.37% hits; in the data active means inhibition above about 19%;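 further: recombinant mutant TCR 2C K166C tagged with TAMRA read by polarization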
# UHRF1 MBD2 ctr: UHRF1 methylated DNA binding inhibitors, primary screen, counter-screen for MBD2 inhibitor project, biochemical, TR-FRET, human UHRF1, single concentration; E3 ubiquitin-protein ligase UHRF1 (Homo sapiens), Q96T88; UHRF1 binding to methylated oligo; inhibition, % at 4.4 µM; 370,000 compounds, 0.75% hits; AID 687016, 2013; in the data active means inhibition above about 21%;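 further: UHRF1 SRA domain binding a hemimethylated CpG hairpin DNA probe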
# Rin1-Abl PPI inh: inhibitors of Rin1-Abl protein binding, primary screen, biochemical, TR-FRET; Tyrosine-protein kinase ABL1 (Homo sapiens) + Ras and Rab interactor 1 (Homo sapiens), …; 360,000 compounds, 0.4% hits; inhibition, % at 7.35 µM; AID 588664, 2011; in the data active means inhibition above about 5%, passing the limit was not always enough
# MBD2 inh: inhibitors of MBD2 binding to methylated DNA, primary screen, biochemical, TR-FRET, DNA-binding domain, human | Methyl-CpG-binding domain protein 2 (Homo sapiens), Q9UBB5 | MBD2 binding to methylated oligonucleotide | inhibition, % at 4.4 µM | 370,000 compounds, 0.31% hits | AID 686964, 2013; in the data active means inhibition above about 13%
# Rin1-Abl confirm: Rin1-Abl binding inhibitor retest, confirmation, biochemical, TR-FRET; shares compounds with Rin1-Abl PPI inh; 1,300 compounds, 49% hits; AID 602124, 2011; inhibition, % at 7.35 µM; purified proteins
# GFP quench: GFP fluorescence inhibitors and quenchers, artefact control for Rin1-Abl interaction inhibitor project, biochemical. inhibition, % at 6.75 µM. shares compounds with Rin1-Abl PPI inh. 1,300 compounds, 8.5% hits. inhibitors/quenchers counterscreen;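 further: ABL1-eGFP fusion protein alone without its partner RIN1-SBP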
# GFP quench DR: GFP fluorescence inhibitors and quenchers, dose response, artefact control for Rin1-Abl interaction inhibitor project, biochemical; shares compounds with Rin1-Abl PPI inh; GFP fluorescence interference/quenching counterscreen; IC50, µM; 230 tested, under 10 active; call rule not given here;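 further: ABL1-eGFP fusion protein alone without its RIN1 binding partner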
# Hits are given with their value; 0 = inactive; - = no result shown. Unless noted, no stated cut-off is given here; in the data, active means inhibition above about 6.5%; inactive means the rest.
SMILES,LEDGF integ inh,TCR-CD3 inh,UHRF1 MBD2 ctr,Rin1-Abl PPI inh,MBD2 inh,Rin1-Abl confirm,GFP quench,others
COc1ccc(CNC(=O)c2ccc(NC(=O)CC3SC(N4CCCC4)=NC3=O)cc2)cc1 (stereo not drawn),0,0,0,7.8,0,7.5,0,
O=C(Nc1ccc(Oc2cccc(C(F)(F)F)c2)nc1)c1ccccc1,0,0,0,0,0,-,-,
CCOC(=O)C1CCCN(Cc2ccccc2OCC)C1 (stereo not drawn),0,0,0,9.4,0,0,0,
CC1=Nc2ccccc2/C1=C\c1nc(-c2ccccc2)oc1O,0,0,0,0,0,-,-,
CSC1=NC=C(C#N)C2=NC(c3ccc(Cl)cc3)NN12 (stereo not drawn),-,-,-,0,-,-,-,
Cc1cc(C)n(C(N)=NC(=O)c2ccccc2)n1,0,0,0,0,0,-,-,
C#CCO[C@@H]1C[C@H](n2ccc(NC(=O)c3ccccc3)nc2=O)O[C@@H]1CO,0,0,0,10,0,0,0,
COc1ccc(CN2C[C@@H](CO)O[C@@H](n3cnc4c(NC5CCC5)ncnc43)C2)cc1,0,0,0,12,0,11,0,
Nc1nc2ncc(C(=O)c3cc(Cl)cc(Cl)c3O)cc2s1,0,0,0,0,0,-,-,
COc1cc(Cl)ccc1OCc1cc(C(=O)N2CCCCC2c2cccnc2)no1 (stereo not drawn),0,0,0,10,0,0,0,
COc1ccc(C(C(=O)NCc2ccccc2)N(C(=O)c2snc(C(N)=O)c2N)c2ccccc2OC)cc1 (stereo not drawn),0,0,0,12,0,14,0,
Cc1cccc(N2CC(C(=O)Nc3ccc(S(=O)(=O)N4CCCCC4)cc3)CC2=O)c1C (stereo not drawn),0,0,0,13,0,13,0,
NC(=O)C1CCN(CC(=O)Nc2ccccc2Sc2ccccc2)CC1,0,0,0,7.3,0,11,0,
CCn1c(CCc2ccccc2)nnc1SCC(N)=O,0,0,0,6.9,0,0,0,
CCOC(=O)CCCCC(=O)c1[nH]c(=O)[nH]c1CSCCO,0,0,0,78,0,82,0,GFP quench DR=0
CCCCCCCC[n+]1c(C)n(-c2ccccc2)c2ccc(NC(C)=O)cc21,0,0,0,5.0,0,6.7,0,
NS(=O)(=O)c1ccc(NC(=O)C2CCCN(S(=O)(=O)c3ccc(F)cc3)C2)cc1 (stereo not drawn),0,0,0,18,0,0,0,
COc1ccccc1C(=O)N=C1NC(=O)CC2C(=O)NCCN12 (stereo not drawn),0,0,0,8.8,0,0,0,
CCOC(=O)C1CCCN(C(=O)CN2C(=O)c3ccccc3C2=O)C1 (stereo not drawn),0,0,0,0,0,-,-,
CC(=O)Nc1cc(OC(C)=O)c2nonc2c1OC(C)=O,39,0,0,16,19,0,0,
OC[C@@H]1CN(Cc2ccc(Cl)cc2)C[C@H](n2cnc3c(NC4CC4)ncnc32)O1,0,0,0,17,0,20,0,GFP quench DR=0
COc1cc2oc(=O)cc(CN(Cc3ccccc3)Cc3ccccc3)c2cc1Cl,0,0,0,0,0,-,-,
NC(=O)C1CCN(C(=O)c2cnn(-c3ccccc3)c2NC(=O)c2cccc(F)c2)CC1,0,0,0,23,0,0,0,
CCn1c(SCC(=O)Nc2cc(OC)ccc2OC)nc2c(c1=O)SCC2,0,0,0,0,0,-,-,
Cc1nnc(SCCOc2ccccc2)s1,0,0,0,11,0,7.9,0,
SMILES,LEDGF integ inh,TCR-CD3 inh,UHRF1 MBD2 ctr,Rin1-Abl PPI inh,MBD2 inh,Rin1-Abl confirm,GFP quench,others
CC(C)c1nc2oc3c(=O)[nH]cnc3c2c2c1CCC2,0,0,0,7.8,0,13,0,
O=C(c1ccccc1)c1ccc(OCC(O)CN2CCN(S(=O)(=O)N3CCCCC3)CC2)cc1 (stereo not drawn),0,0,0,6.7,0,0,0,
Cc1ncc(CN2CCCC(C(=O)Nc3ccc(-c4ccco4)cc3)C2)cn1 (stereo not drawn),0,0,0,15,0,10,0,
O=C(c1ccccc1)c1ccc(OCC(O)CN2CCCCC2)cc1 (stereo not drawn),0,0,0,0,0,-,-,
CCNC(=O)C1(C)CCCN(Cc2ccc3ccccc3c2Br)C1 (stereo not drawn),0,0,0,0,0,-,-,
CCOC(=O)N/N=C/c1ccccc1F,0,0,0,0,0,-,-,
COc1ccc(C)cc1NC(=O)NC1CCN(Cc2ccccc2)CC1,0,0,0,0,0,-,-,
CCCCOc1ccc(C(=O)N=c2sccn2C)cc1OC,0,0,0,20,0,12,0,
COc1ccccc1C(=O)Nc1ccc(S(=O)(=O)Nc2nccs2)cc1,0,0,0,0,0,-,-,
O=C(NC1CCCCC1)c1cc(S(=O)(=O)N2CCCC2)ccc1Cl,0,0,0,0,0,-,-,
CCOC(=O)CCCCCC(=O)Nc1ccc2c(c1)C(=O)N([C@@H](C)CO)C[C@@H](C)[C@H](CN(C)S(=O)(=O)c1cccs1)OCCCC[C@H](C)O2,0,0,0,8.2,0,0,0,
CC(/C=C/c1ccco1)=N\NC(=O)c1cccnc1,0,0,0,0,0,-,-,
O=C1NC(c2ccc3c(c2)OCO3)c2c(-c3ccccc3)n[nH]c21 (stereo not drawn),0,0,0,-,0,-,-,
CN(C)S(=O)(=O)c1ccc(NC(=O)COc2ncnc3c2cnn3-c2ccccc2)cc1,0,0,0,6.8,0,0,0,
Cc1ccccc1N1CC(C(=O)Nc2ccc(S(=O)(=O)N3CCCCC3)cc2)CC1=O (stereo not drawn),0,0,0,7.7,0,7.5,0,
Cc1c(C(=O)OCC(C)C)[nH]c2c1C(=O)CC(c1ccco1)C2 (stereo not drawn),0,0,0,0,0,-,-,
Cc1ccsc1C(=O)NNC(=O)c1ccc(NS(=O)(=O)c2cccs2)cc1,0,0,0,10,0,0,0,
